# Source: PubChem BioAssay (NCI)
# The panel holds about 79,000 compounds, 15% with a hit somewhere; the sample as a whole holds those more often. Unmarked numbers belong to inactive results. Activity calls are given as the source filed them. Cut-off read from the data, not from the text of the source: active = growth inhibition above about 70%; inactive = the rest.
# Experiment: NCI Yeast Anticancer Drug Screen. Data for the sgs1 mgt1 strain (AID 161);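 note: 0% = growth of cultures given vehicle only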
# Settings: S. cerevisiae sgs1 mgt1 strain, at 5.0 µM (retest, dose inferred, filed as 0.5), stronger effect = higher value
# Procedure, shortened: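 Inhibition of yeast growth, normalised to vehicle-treated controls, is reported for a strain bearing genetic alterations in DNA damage repair.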
row,Structure (SMILES),growth inhibition
1,O=C1C(Cl)=C(N2C(=O)CCC2=O)C(=O)c2ccccc21,99% (active)
2,C/C(=N\NC(=S)N1CCCC1)c1nc2ncccc2[nH]1,-2%
3,Clc1ccc(CN2COc3c(cc(Cl)c4cccnc34)C2)cc1Cl,10%
4,O=[N+]([O-])C1=Cc2ccccc2S(=O)(=O)CC1,14%
5,O=C1CNCCCN2CCN(CCCNCC(=O)Nc3ccc(cc3)S(=O)(=O)c3ccc(cc3)NC(=O)CNCCCN3CCN(CCCNCC(=O)Nc4ccc(cc4)S(=O)(=O)c4ccc(cc4)N1)CC3)CC2,-14%
6,O=C(Nc1ccccc1-c1nn(CN2CCNCC2)c(=S)n(CN2CCNCC2)c1=O)C(F)(F)F,-2%
7,O=[N+]([O-])c1ccc(/C(=C\c2ccccc2)Cn2ccnc2)cc1,84% (active)
8,Cc1ccc(S(=O)(=O)NNC2Oc3cc4c(cc3C(c3ccccc3O)C2C)OCO4)cc1 (stereo not given),-2%
9,CN(C)C(=O)/N=c1\ss/c(=N\C(=S)N(C)C)n1-c1ccccc1,4%
10,Cn1c(=O)cc[nH]c1=O,0%
11,Clc1ccc(C2=CCN3CC=C(c4ccc(Cl)cc4)C23)cc1,32%
12,CCOC(=O)C(Cc1cn(S(=O)(=O)c2ccccc2)c2ccccc12)(NC(C)=O)C(=O)OCC,8%
13,BrCC1(CBr)COC1,6%
14,O=C1CC(O)C=C1Nc1ccc(Cl)cc1 (stereo not given),-6%
15,COc1cc(NCCCCCNC(C)C)c2ncc(C)c(C)c2c1,3%
16,Cc1ccc(C(c2ccc(N(C)C)cc2)c2ccc(N(C)C)cc2)cc1,99% (active)
17,CCOC(=O)c1cc2c(nc1NCc1ccc(OC)c(OC)c1)/C(=C/c1ccccc1)CCCC2,47%
18,O=C1c2cccc3cc4ccccc4c(c23)C(=O)N1CCCNCCNCCCN1C(=O)c2cccc3cc4ccccc4c(c23)C1=O,96% (active)
19,CCOCCNc1ncnc2c1cnn2C,-16%
20,O=Cc1ccc(-c2nccc3c2[nH]c2ccccc23)o1,17%
21,O=c1oc2ccccc2c(O)c1C1=N/C(=N/N=C/c2ccc(Cl)cc2)SC1,-3%
22,Cc1ccccc1Oc1ccccc1N,-1%
23,CCCCCCC(=O)Nc1ccc(OC(=O)CCCCCC)c(=O)cc1,33%
24,CC(=O)C(C(C)=O)C1C=CC=CC=C1,-59%
25,C/C=C1\CC(C)(CC)C(C#N)(C#N)C(N)=C1C#N (stereo not given),2%
26,Cc1cc(Cc2ccc(Cl)cc2)ccc1O,2%
27,CCN(CC)CC(O)c1ccnc2c(O)cccc12 (stereo not given),-2%
28,Nc1ccc(O)c2c1C(=O)c1ccccc1C2O (stereo not given),32%
29,CC(=O)OC1CCC2(C)C(CCC3C4=CCC(C5COC(=O)C5)C4(C)CCC32)C1 (stereo not given),-5%
30,CCN(CC)CCOc1ccc(NC(=S)Nc2ccc(OCC(C)C)cc2)cc1,42%
